From PubChem BioAssay AID602329 (Broad Institute, 2012)
Among all 360,000 compounds or so, about 510 (0.14%) were called active.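 The calls were made as follows: active = mean normalized replicate activity at least 40 and at least half of replicates scoring 40 or more; inconclusive = only one of the two criteria met; inactive = mean below 40 and under half of replicates reaching 40.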 The entries come from a sample that favours actives as a whole.

These molecules were tested against DNA repair and recombination protein RAD54-like (Homo sapiens) (UniProt Q92698) (assay: inhibitors of human RAD54 branch migration, primary screen, biochemical, fluorescence, single point (AID 602329;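 also: 0% = median of neutral control wells and 100% = median of positive control wells; inhibitors cause a drop in the FAM fluorescence signal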)). Conditions: RAD54 Holliday junction branch migration, FAM/BHQ fluorescence; at 10.4 µM; stronger effect = higher value.
DNA repair and recombination protein RAD54-like (Homo sapiens), sequence (Q92698 whole entry, looked up): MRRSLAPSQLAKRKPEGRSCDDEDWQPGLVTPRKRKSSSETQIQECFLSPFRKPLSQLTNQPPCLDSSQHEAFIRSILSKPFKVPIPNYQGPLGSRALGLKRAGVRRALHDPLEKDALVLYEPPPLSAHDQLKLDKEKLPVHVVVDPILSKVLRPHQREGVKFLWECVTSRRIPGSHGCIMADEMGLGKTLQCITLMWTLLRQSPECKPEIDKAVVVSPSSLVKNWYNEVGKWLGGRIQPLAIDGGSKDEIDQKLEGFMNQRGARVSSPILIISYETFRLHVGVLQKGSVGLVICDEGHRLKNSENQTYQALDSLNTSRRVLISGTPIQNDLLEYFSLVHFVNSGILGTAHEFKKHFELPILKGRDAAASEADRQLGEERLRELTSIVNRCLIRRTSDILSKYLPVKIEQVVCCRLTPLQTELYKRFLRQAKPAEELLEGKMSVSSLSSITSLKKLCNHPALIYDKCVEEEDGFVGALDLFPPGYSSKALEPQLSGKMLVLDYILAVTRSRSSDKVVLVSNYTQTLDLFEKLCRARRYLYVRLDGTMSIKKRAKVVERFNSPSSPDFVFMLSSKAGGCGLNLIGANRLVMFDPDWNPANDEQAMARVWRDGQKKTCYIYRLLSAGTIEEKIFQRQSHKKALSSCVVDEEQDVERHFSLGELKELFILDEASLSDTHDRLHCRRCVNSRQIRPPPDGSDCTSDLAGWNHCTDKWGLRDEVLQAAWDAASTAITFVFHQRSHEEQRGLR

Structure (SMILES)	inhibition
Cc1noc(C)c1NC(=O)Nc1cccc2c1O[C@@H](CN(C)Cc1ccc3c(c1)OCO3)[C@@H](C)CN([C@@H](C)CO)C2=O	7.78% (inactive)
CCCNC(=O)C[C@@H]1CC[C@H]2[C@@H](COC[C@@H](O)CN2Cc2ccccc2F)O1	6.11% (inactive)
O=C(CCCN1C(=O)c2cccc3cccc(c23)C1=O)N1CCN(Cc2ccc3c(c2)OCO3)CC1	8.9% (inactive)
COc1ccc(NC(=O)Nc2ccc3c(c2)C(=O)N([C@H](C)CO)C[C@@H](C)[C@H](CN(C)Cc2ccccc2)O3)cc1	22.5% (inactive)
CC(C)NC(=O)Nc1ccc2c(c1)C(=O)N([C@H](C)CO)C[C@@H](C)[C@@H](CN(C)Cc1ccncc1)O2	-0.866% (inactive)
O=C(Nc1cccc(Cl)c1)c1cc([N+](=O)[O-])ccc1N1CCN(CCO)CC1	-11.1% (inactive)
Cc1noc(C)c1NC(=O)N(C)C[C@H]1Oc2ccc(NS(=O)(=O)c3ccc(Cl)cc3)cc2CC(=O)N([C@H](C)CO)C[C@@H]1C	-4.2% (inactive)
C[C@@H]1CCCCO[C@@H](CN(C)C(=O)NC2CCCCC2)[C@H](C)CN([C@H](C)CO)C(=O)c2cc(NC(=O)c3ccccc3)ccc2O1	-0.448% (inactive)
O=C(C[C@@H]1C=C[C@@H](NC(=O)c2cccnc2)[C@H](CO)O1)NCCN1CCCCC1	0.617% (inactive)
O=C([C@H]1[C@H](CO)[C@H]2Cn3c(ccc(C4=CCCCC4)c3=O)[C@@H]1N2)N1CCCCC1	-7.2% (inactive)
COCCCn1c(C(=O)NC2CCCCC2)cc2c(=O)n3cccc(C)c3nc21	-1.16% (inactive)
C[C@H](CO)N1C[C@H](C)[C@H](CN(C)C(=O)Nc2ccccc2)Oc2c(NC(=O)Nc3ccc(C(F)(F)F)cc3)cccc2C1=O	0.373% (inactive)
COc1ccc(S(=O)(=O)Nc2cccc3c2O[C@@H](CN(C)S(=O)(=O)c2c(C)noc2C)[C@@H](C)CN([C@H](C)CO)C3=O)cc1	4.47% (inactive)
CCCNC(=O)N(C)C[C@@H]1Oc2ncc(-c3cccc(C#N)c3)cc2C(=O)N([C@@H](C)CO)C[C@H]1C	7.71% (inactive)
C[C@@H]1CCCCO[C@@H](CN(C)C(=O)c2ccccc2)[C@@H](C)CN([C@@H](C)CO)C(=O)c2cc(NS(=O)(=O)c3ccccc3)ccc2O1	-0.712% (inactive)
C[C@H](CO)N1C[C@H](C)[C@@H](CN(C)S(=O)(=O)c2cn(C)cn2)Oc2ccc(N(C)C)cc2CC1=O	-0.235% (inactive)
N#Cc1ccccc1S(=O)(=O)N1CCN(Cc2c(O)ccc3ccccc23)CC1	1.29% (inactive)
CC(C)NC(=O)Nc1ccc2c(c1)C(=O)N([C@@H](C)CO)C[C@@H](C)[C@H](CN(C)C(=O)NC1CCCCC1)O2	-6.48% (inactive)
O=C(C[C@H]1CC[C@@H](NC(=O)c2ccccc2)[C@@H](CO)O1)NCc1ccncn1	-7.18% (inactive)
O=C(NCCCN1CCOCC1)c1cc(-c2cccc(O)c2)on1	10.7% (inactive)
CCC(=O)N(C)C[C@H]1Oc2ncc(C#C[C@@H](C)O)cc2C(=O)N([C@@H](C)CO)C[C@H]1C	0.495% (inactive)
C[C@@H](O)C#Cc1ccc([C@H]2[C@H](CO)N3CCCCN(C(=O)c4ccc5c(c4)OCO5)C[C@@H]23)cc1	1.48% (inactive)
C=CC(=O)Nc1ccc(Nc2ccnc(Nc3ccc(N4CCN(C)CC4)cc3)n2)cc1	81.2% (active)
CCCCCn1c(=O)c(C(=O)OCC)c(Cl)c2ccccc21	0.614% (inactive)
CC(OC(=O)c1ccc(S(=O)(=O)N2CCOCC2)cc1)c1ccccc1 (stereo not drawn)	0.166% (inactive)

Structure (SMILES)	inhibition
CC(C)NC(=O)N(C)C[C@H]1OCCCC[C@H](C)Oc2ccc(NC(=O)Nc3ccc4c(c3)OCO4)cc2C(=O)N([C@H](C)CO)C[C@@H]1C	-0.838% (inactive)
CCOCCCNC(=O)c1cc2c(=O)n3ccccc3nc2s1	10.2% (inactive)
COc1ccc(NC(=O)N(C)C[C@H]2OCc3ccccc3-c3ccccc3C(=O)N([C@H](C)CO)C[C@@H]2C)cc1	-9.7% (inactive)
Cc1ccc(S(=O)(=O)N(C)C[C@H]2OCCCC[C@H](C)Oc3ccc(NS(=O)(=O)c4c(C)noc4C)cc3C(=O)N([C@H](C)CO)C[C@@H]2C)cc1	3.91% (inactive)
N#C[C@@H]1[C@H](c2ccc(C#CC3CCCCC3)cc2)[C@@H](CO)N1S(=O)(=O)c1ccccc1	1.51% (inactive)
CC1CCN(C(=O)CCNC(=O)c2ccccc2)CC1	-8.53% (inactive)
Cc1ccccc1-c1ccc2c(c1)O[C@@H](CN(C)Cc1ccc(C(=O)O)cc1)[C@H](C)CN([C@H](C)CO)S2(=O)=O	0.48% (inactive)
COc1cccc(NC(=O)N(C)C[C@H]2Oc3cc(/C=C/c4ccccc4)ccc3S(=O)(=O)N([C@H](C)CO)C[C@@H]2C)c1	-2.16% (inactive)
COc1ccccc1C(=O)N1C[C@H]2[C@@H](c3ccccc31)[C@H](CO)N2C(=O)C1CC1	-5.07% (inactive)
C#CCOCCOCCOCCNc1nc(N2CCN(C(=O)C([C@@H](C)O)n3cc([C@@H](N)CCCCN)nn3)CC2)nc(N2CCN(C(=O)[C@H](CCCCN)n3cc(CN)nn3)CC2)n1 (stereo partly drawn)	69.5% (active)
O=C(Cc1ccncc1)NCC[C@H]1CC[C@H](NC(=O)Nc2cccc(F)c2)[C@H](CO)O1	-5.21% (inactive)
CCCNC(=O)Nc1ccc2c(c1)C(=O)N(C)C[C@H](OC)[C@H](C)CN(Cc1ccncc1)[C@H](C)CO2	3.54% (inactive)
C/C=C/c1ccc2c(c1)O[C@H](CN(C)C(=O)CN(C)C)[C@H](C)CN([C@@H](C)CO)S2(=O)=O	-12.5% (inactive)
CC(C)CC#Cc1cnc2c(c1)C(=O)N([C@@H](C)CO)C[C@@H](C)[C@@H](CN(C)S(=O)(=O)c1cccs1)O2	12.1% (inactive)
CCCC#Cc1ccc2c(c1)O[C@H](CN(C)C(=O)c1ccncc1)[C@H](C)CN([C@H](C)CO)S2(=O)=O	12.3% (inactive)
CO[C@H]1CN(C)C(=O)c2cc(NC(=O)C3CC3)ccc2OC[C@H](C)N(CC2CCCC2)C[C@@H]1C	-8.31% (inactive)
CO[C@H]1CN(C)C(=O)c2ccc(NC(=O)c3cc(C)on3)cc2OC[C@H](C)N(C)C[C@H]1C	-1.45% (inactive)
COc1cccc(NC(=O)N2C[C@@H](O)COC[C@@H]3O[C@@H](CC(=O)NC4CCC4)CC[C@H]32)c1	-4.41% (inactive)
COc1ccc(CN(C)C[C@@H]2Oc3ccc(NC(=O)NC(C)C)cc3C(=O)N([C@@H](C)CO)C[C@H]2C)cc1	56.8% (active)
COc1cccc2sc3cc(NCC[C@@H]4CCCN4C)ccc3c(=O)c12	94% (active)
CCC(=O)N1C[C@H](C)[C@H](OC)CN(C)C(=O)c2ccc(NC(=O)Nc3ccccc3)cc2OC[C@H]1C	-3.3% (inactive)
CCOc1ccc(OCCSc2nc3ccccc3n2CC(=O)O)cc1	-7.61% (inactive)
O=S(=O)(c1ccc(F)cc1)N1CC[C@@H]2[C@@H](CO)Nc3ccc(-c4ccccc4F)cc3[C@@H]21	7.93% (inactive)
CCCNC(=O)[C@H]1[C@H](CO)[C@H]2Cn3c(cccc3=O)[C@H]2N1Cc1ccccc1Cl	-3.26% (inactive)
C[C@@H]1CN([C@@H](C)CO)C(=O)c2cc(NC(=O)Nc3ccc(C(F)(F)F)cc3)ccc2O[C@@H](C)CCCCO[C@H]1CN(C)C(=O)CCCN(C)C	25% (inactive)

Structure (SMILES)	inhibition
C#Cc1ccc([C@H]2C=C(C(=O)O)O[C@@H](OCC)[C@@H]2CCCO)cc1	-9.94% (inactive)
CCC(=O)N(C)C[C@@H]1Oc2cc(C#CCOC)ccc2S(=O)(=O)N([C@@H](C)CO)C[C@@H]1C	-1.77% (inactive)
C[C@@H]1CN([C@H](C)CO)S(=O)(=O)c2ccc(C3=CCCC3)cc2O[C@@H]1CN(C)C(=O)C1CCC1	-3.7% (inactive)
CO[C@@H]1CN(C)C(=O)c2ccc(NS(C)(=O)=O)cc2OC[C@H](C)NC[C@H]1C	0.663% (inactive)
COC(=O)C[C@H]1CC[C@H]2[C@H](COc3ccc(NC(=O)C4CC4)cc3C(=O)N2C)O1	-2.57% (inactive)
C[C@H](CO)N1C[C@H](C)[C@@H](CN(C)S(=O)(=O)c2ccc(Cl)cc2)Oc2ccc(NS(=O)(=O)c3cn(C)cn3)cc2C1=O	-4.21% (inactive)
CCCC#Cc1ccc([C@@H]2[C@H](CO)N3CCCCN(S(=O)(=O)c4ccccc4F)C[C@@H]23)cc1	6.77% (inactive)
Cc1ccc(S(=O)(=O)c2cc3c(=O)n4cccc(C)c4nc3n(CCc3ccccc3)c2=N)cc1C	0.033% (inactive)
NC(N)=Nc1nc(-c2ccccc2)c2cc(Cl)ccc2n1	58.9% (active)
CCNC(=O)[C@@H]1[C@@H](CO)[C@@H]2Cn3c(ccc(C4=CCCC4)c3=O)[C@H]1N2Cc1ccccc1	2.92% (inactive)
CN1C(=O)c2cc(NS(=O)(=O)c3ccccc3F)ccc2OC[C@@H]2O[C@@H](CC(=O)NC3Cc4ccccc4C3)CC[C@@H]21	-2.97% (inactive)
CO[C@H]1CC[C@H]2CCOc3c(C#N)cccc3C(=O)N(C)CC3(CCCCC3)CC(=O)N(C)C[C@@H]1O2	-12.8% (inactive)
COc1ccccc1-c1ccc2n(c1=O)C[C@H]1[C@H](CO)[C@@H](C(=O)N[C@@H](C)c3ccccc3)[C@@H]2N1C	-1.98% (inactive)
COc1ccc(S(=O)(=O)N2CCOCC2)cc1NC(=O)c1ccc(OCC(C)C)c(OC)c1	3.95% (inactive)
COc1ccc(/C=C(\NC(=O)c2ccccc2)C(=O)NCCN2CCOCC2)cc1OC	-3.48% (inactive)
C[C@H]1CCCCO[C@@H](CN(C)C(=O)c2ccccc2)[C@@H](C)CN([C@@H](C)CO)C(=O)c2cc(NS(=O)(=O)c3cccs3)ccc2O1	-5.69% (inactive)
CN1CCN(Cc2c(O)ccc3c2oc(=O)c2ccccc23)CC1	61.1% (active)
O=C(C[C@H]1CC[C@H]2[C@@H](COC[C@H](O)CN2C(=O)c2ccncc2)O1)NCc1cc(F)cc(F)c1	1.6% (inactive)
CC(=O)Nc1cc(-c2ccc(N3CCN(C)CC3)cc2)cn2c(-c3ccc(F)cc3)cnc12	36.5% (inactive)
OC[C@@H]1[C@H](c2ccc(C3=CCCC3)cc2)[C@H]2CN(Cc3ccncc3)CCCCN12	1.55% (inactive)
COc1ccc(NC(=O)N[C@@H]2CC[C@H](CC(=O)NC3CCC3)O[C@H]2CO)cc1	4.37% (inactive)
C[C@@H]1CN([C@@H](C)CO)C(=O)c2ccccc2-c2ccccc2CO[C@H]1CN(C)C(=O)Nc1ccccc1	2.07% (inactive)
C[C@H]1CN([C@@H](C)CO)S(=O)(=O)c2ccc(-c3cccnc3)cc2O[C@H]1CN(C)C(=O)C1CCCCC1	0.93% (inactive)
